Holding throughout (assay): PBM; 200 nM protein, PBS
Common to all, as to conditions: dsDNA, one strand shown

The target of experiment [1] is HESX1 (Homo sapiens, UniProt Q9UBX0 95-180, R165K).
Experiment [2] concerns the target SHOX (Homo sapiens, UniProt O15266 103-189).
For the next experiment, the target named is ALX4 (Homo sapiens, UniProt Q9H161 200-286, Q225E).
Experiment [3] addresses ALX1 (Homo sapiens, UniProt Q15699 118-204, L144V).
Experiment [4] concerns the target ALX3 (Homo sapiens, UniProt O95076 139-225, N203Q).
Experiment [5] deals with SHOX (Homo sapiens, UniProt O15266 103-189, R173C).
Chain of SHOX (Homo sapiens, UniProt O15266 103-189, R173C) (O15266 103-189 R173C): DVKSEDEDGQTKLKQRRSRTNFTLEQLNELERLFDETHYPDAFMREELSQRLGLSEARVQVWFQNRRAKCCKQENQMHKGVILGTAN
In experiment [6] the target is ALX1 (Homo sapiens, UniProt Q15699 118-204, L144R).
Chain of ALX1 (Homo sapiens, UniProt Q15699 118-204, L144R) (Q15699 118-204 L144R): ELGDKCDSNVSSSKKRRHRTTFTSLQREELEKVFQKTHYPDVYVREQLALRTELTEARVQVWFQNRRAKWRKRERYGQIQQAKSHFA
Experiment [7] has as its target ALX3 (Homo sapiens, UniProt O95076 139-225).
The target of experiment [8] is PROP1 (Homo sapiens, UniProt O75360 56-141).
Chain of PROP1 (Homo sapiens, UniProt O75360 56-141) (O75360 56-141): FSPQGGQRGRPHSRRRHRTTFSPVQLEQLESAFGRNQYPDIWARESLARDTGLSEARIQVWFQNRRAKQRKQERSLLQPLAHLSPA
The target in experiment [9] is HESX1 (Homo sapiens, UniProt Q9UBX0 95-180, R109Q).
Chain of HESX1 (Homo sapiens, UniProt Q9UBX0 95-180, R109Q) (Q9UBX0 95-180 R109Q): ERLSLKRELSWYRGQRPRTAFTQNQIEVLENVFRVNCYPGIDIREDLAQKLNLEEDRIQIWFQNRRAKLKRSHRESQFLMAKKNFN
Experiment [10] deals with PROP1 (Homo sapiens, UniProt O75360 56-141, R99H).
Chain of PROP1 (Homo sapiens, UniProt O75360 56-141, R99H) (O75360 56-141 R99H): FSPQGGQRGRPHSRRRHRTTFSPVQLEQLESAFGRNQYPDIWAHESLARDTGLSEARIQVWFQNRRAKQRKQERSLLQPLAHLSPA
In experiment [11] the target is ALX3 (Homo sapiens, UniProt O95076 139-225, L168Q).
Chain of ALX3 (Homo sapiens, UniProt O95076 139-225, L168Q) (O95076 139-225 L168Q): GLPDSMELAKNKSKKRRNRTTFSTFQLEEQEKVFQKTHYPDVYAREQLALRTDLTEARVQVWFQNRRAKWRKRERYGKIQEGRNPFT
Experiment [12] deals with ALX3 (Homo sapiens, UniProt O95076 139-225, L168V).
Chain of ALX3 (Homo sapiens, UniProt O95076 139-225, L168V) (O95076 139-225 L168V): as the sequence (O95076 139-225 L168Q) above, with Q30V counted along it
Experiment [13] deals with PROP1 (Homo sapiens, UniProt O75360 56-141, F88S).
Chain of PROP1 (Homo sapiens, UniProt O75360 56-141, F88S) (O75360 56-141 F88S): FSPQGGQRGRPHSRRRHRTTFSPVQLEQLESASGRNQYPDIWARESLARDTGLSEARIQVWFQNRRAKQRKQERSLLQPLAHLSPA
For experiment [14], the target named is HESX1 (Homo sapiens, UniProt Q9UBX0 95-180, F115L).
Chain of HESX1 (Homo sapiens, UniProt Q9UBX0 95-180, F115L) (Q9UBX0 95-180 F115L): as the sequence (Q9UBX0 95-180 R109Q) above, with Q15R, F21L counted along it
In experiment [15] the target is ALX1 (Homo sapiens, UniProt Q15699 118-204).
Chain of ALX1 (Homo sapiens, UniProt Q15699 118-204) (Q15699 118-204): as the sequence (Q15699 118-204 L144R) above, with R27L counted along it
For experiment [16], the target named is ALX3 (Homo sapiens, UniProt O95076 139-225, N203S).
Chain of ALX3 (Homo sapiens, UniProt O95076 139-225, N203S) (O95076 139-225 N203S): as the sequence (O95076 139-225 L168Q) above, with Q30L, N65S counted along it
The target of experiment [17] is HESX1 (Homo sapiens, UniProt Q9UBX0 95-180).
Chain of HESX1 (Homo sapiens, UniProt Q9UBX0 95-180) (Q9UBX0 95-180): as the sequence (Q9UBX0 95-180 R109Q) above, with Q15R counted along it
The target of another experiment is MSX2 (Homo sapiens, UniProt P35548 130-214, R199I).
Chain of MSX2 (P35548 130-214 R199I): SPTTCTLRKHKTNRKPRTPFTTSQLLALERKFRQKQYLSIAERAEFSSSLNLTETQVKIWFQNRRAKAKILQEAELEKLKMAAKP
Experiment [18] has as its target HESX1 (Homo sapiens, UniProt Q9UBX0 95-180, P111T).

Chain of ALX4 (Q9H161 200-286 Q225E): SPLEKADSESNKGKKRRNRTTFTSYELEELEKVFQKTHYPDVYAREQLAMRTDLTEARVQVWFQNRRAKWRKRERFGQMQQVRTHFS
Chain of ALX3 (Homo sapiens, UniProt O95076 139-225, N203Q) (O95076 139-225 N203Q): as the sequence (O95076 139-225 L168Q) above, with Q30L, N65Q counted along it
Chain of HESX1 (Homo sapiens, UniProt Q9UBX0 95-180, P111T) (Q9UBX0 95-180 P111T): as the sequence (Q9UBX0 95-180 R109Q) above, with Q15R, P17T counted along it
Chain of HESX1 (Homo sapiens, UniProt Q9UBX0 95-180, R165K) (Q9UBX0 95-180 R165K): as the sequence (Q9UBX0 95-180 R109Q) above, with Q15R, R71K counted along it
Chain of ALX3 (Homo sapiens, UniProt O95076 139-225) (O95076 139-225): as the sequence (O95076 139-225 L168Q) above, with Q30L counted along it
Chain of SHOX (Homo sapiens, UniProt O15266 103-189) (O15266 103-189): as the sequence (O15266 103-189 R173C) above, with C71R counted along it
Chain of ALX1 (Homo sapiens, UniProt Q15699 118-204, L144V) (Q15699 118-204 L144V): as the sequence (Q15699 118-204 L144R) above, with R27V counted along it

As to ATTAATGA, the binding signal with HESX1 [1] is 11.4 upbm affinity estimate (log intensity, higher = more binding, comparable within an allelic series); with SHOX [2] it was 11.5 upbm affinity estimate (log intensity, higher = more binding, comparable within an allelic series); with ALX4, 12.8 upbm affinity estimate (log intensity, higher = more binding, comparable within an allelic series); with ALX1 [3], 11.6 upbm affinity estimate (log intensity, higher = more binding, comparable within an allelic series); with ALX3 [4] it was 8.5 upbm affinity estimate (log intensity, higher = more binding, comparable within an allelic series); with SHOX [5], 9.51 upbm affinity estimate (log intensity, higher = more binding, comparable within an allelic series). For the same sequence, the binding signal was 11.4 upbm affinity estimate (log intensity, higher = more binding, comparable within an allelic series) with ALX1 [6]; 12.3 upbm affinity estimate (log intensity, higher = more binding, comparable within an allelic series) in the experiment with ALX3 [7]; 11.2 upbm affinity estimate (log intensity, higher = more binding, comparable within an allelic series) with PROP1 [8]; 8.79 upbm affinity estimate (log intensity, higher = more binding, comparable within an allelic series) in the experiment with HESX1 [9]; 10.9 upbm affinity estimate (log intensity, higher = more binding, comparable within an allelic series) with PROP1 [10]; 10.3 upbm affinity estimate (log intensity, higher = more binding, comparable within an allelic series) with ALX3 [11]. Also, the binding signal in the experiment with ALX3 [12] was 9.84 upbm affinity estimate (log intensity, higher = more binding, comparable within an allelic series); in the experiment with PROP1 [13], 7.87 upbm affinity estimate (log intensity, higher = more binding, comparable within an allelic series); in the experiment with HESX1 [14] it was 7.87 upbm affinity estimate (log intensity, higher = more binding, comparable within an allelic series); in the experiment with ALX1 [15], 12.2 upbm affinity estimate (log intensity, higher = more binding, comparable within an allelic series); with ALX3 [16], 8.58 upbm affinity estimate (log intensity, higher = more binding, comparable within an allelic series).
As for CGTAATTA, the binding signal is 12.6 upbm affinity estimate (log intensity, higher = more binding, comparable within an allelic series) with HESX1 [1]; 12.4 upbm affinity estimate (log intensity, higher = more binding, comparable within an allelic series) with SHOX [2]; 13.5 upbm affinity estimate (log intensity, higher = more binding, comparable within an allelic series) with ALX4; 12.6 upbm affinity estimate (log intensity, higher = more binding, comparable within an allelic series) in the experiment with HESX1 [17]; 12.9 upbm affinity estimate (log intensity, higher = more binding, comparable within an allelic series) with MSX2; 12 upbm affinity estimate (log intensity, higher = more binding, comparable within an allelic series) in the experiment with ALX1 [3]. In addition, the binding signal with ALX3 [4] was 8.47 upbm affinity estimate (log intensity, higher = more binding, comparable within an allelic series); with SHOX [5], 9.89 upbm affinity estimate (log intensity, higher = more binding, comparable within an allelic series); with ALX1 [6], 11.7 upbm affinity estimate (log intensity, higher = more binding, comparable within an allelic series); in the experiment with ALX3 [7], 12.7 upbm affinity estimate (log intensity, higher = more binding, comparable within an allelic series); in the experiment with PROP1 [8], 11.6 upbm affinity estimate (log intensity, higher = more binding, comparable within an allelic series); with HESX1 [9] it was 9.06 upbm affinity estimate (log intensity, higher = more binding, comparable within an allelic series). In addition, the binding signal in the experiment with PROP1 [10] was 11.5 upbm affinity estimate (log intensity, higher = more binding, comparable within an allelic series); in the experiment with ALX3 [11], 10.7 upbm affinity estimate (log intensity, higher = more binding, comparable within an allelic series); with HESX1 [18], 11.1 upbm affinity estimate (log intensity, higher = more binding, comparable within an allelic series); with ALX3 [12], 10.2 upbm affinity estimate (log intensity, higher = more binding, comparable within an allelic series); in the experiment with PROP1 [13] it was 7.88 upbm affinity estimate (log intensity, higher = more binding, comparable within an allelic series); with HESX1 [14] it was 7.77 upbm affinity estimate (log intensity, higher = more binding, comparable within an allelic series). Moreover, the binding signal is 12.7 upbm affinity estimate (log intensity, higher = more binding, comparable within an allelic series) in the experiment with ALX1 [15] and 8.56 upbm affinity estimate (log intensity, higher = more binding, comparable within an allelic series) with ALX3 [16].
For ATTAATTA, the binding signal in the experiment with HESX1 [1] is 14 upbm affinity estimate (log intensity, higher = more binding, comparable within an allelic series); with SHOX [2], 13.3 upbm affinity estimate (log intensity, higher = more binding, comparable within an allelic series); with ALX4, 14.6 upbm affinity estimate (log intensity, higher = more binding, comparable within an allelic series); with HESX1 [17] it was 13.8 upbm affinity estimate (log intensity, higher = more binding, comparable within an allelic series); with MSX2, 13.4 upbm affinity estimate (log intensity, higher = more binding, comparable within an allelic series); with ALX1 [3], 12.5 upbm affinity estimate (log intensity, higher = more binding, comparable within an allelic series). Besides, the binding signal was 8.67 upbm affinity estimate (log intensity, higher = more binding, comparable within an allelic series) with ALX3 [4]; 10.8 upbm affinity estimate (log intensity, higher = more binding, comparable within an allelic series) with SHOX [5]; 12.1 upbm affinity estimate (log intensity, higher = more binding, comparable within an allelic series) with ALX1 [6]; 13.2 upbm affinity estimate (log intensity, higher = more binding, comparable within an allelic series) with ALX3 [7]; 12.3 upbm affinity estimate (log intensity, higher = more binding, comparable within an allelic series) with PROP1 [8]; 11 upbm affinity estimate (log intensity, higher = more binding, comparable within an allelic series) with HESX1 [9]. Besides, the binding signal is 12.5 upbm affinity estimate (log intensity, higher = more binding, comparable within an allelic series) with PROP1 [10]; 11.6 upbm affinity estimate (log intensity, higher = more binding, comparable within an allelic series) with ALX3 [11]; 12.5 upbm affinity estimate (log intensity, higher = more binding, comparable within an allelic series) with HESX1 [18]; 11.5 upbm affinity estimate (log intensity, higher = more binding, comparable within an allelic series) with ALX3 [12]; 8.37 upbm affinity estimate (log intensity, higher = more binding, comparable within an allelic series) in the experiment with PROP1 [13]; 8.72 upbm affinity estimate (log intensity, higher = more binding, comparable within an allelic series) with HESX1 [14]. The binding signal with ALX1 [15] is 13.2 upbm affinity estimate (log intensity, higher = more binding, comparable within an allelic series); with ALX3 [16] it was 8.88 upbm affinity estimate (log intensity, higher = more binding, comparable within an allelic series).
For GTAATTAA, the binding signal with HESX1 [1] was 13.2 upbm affinity estimate (log intensity, higher = more binding, comparable within an allelic series); with SHOX [2], 12.8 upbm affinity estimate (log intensity, higher = more binding, comparable within an allelic series); with ALX4, 14 upbm affinity estimate (log intensity, higher = more binding, comparable within an allelic series); in the experiment with HESX1 [17], 13.3 upbm affinity estimate (log intensity, higher = more binding, comparable within an allelic series); in the experiment with MSX2, 13.2 upbm affinity estimate (log intensity, higher = more binding, comparable within an allelic series); with ALX1 [3], 12.2 upbm affinity estimate (log intensity, higher = more binding, comparable within an allelic series). Moreover, the binding signal in the experiment with ALX3 [4] was 8.59 upbm affinity estimate (log intensity, higher = more binding, comparable within an allelic series); with SHOX [5], 10.3 upbm affinity estimate (log intensity, higher = more binding, comparable within an allelic series); with ALX1 [6], 11.8 upbm affinity estimate (log intensity, higher = more binding, comparable within an allelic series); with ALX3 [7], 12.9 upbm affinity estimate (log intensity, higher = more binding, comparable within an allelic series); with PROP1 [8], 11.9 upbm affinity estimate (log intensity, higher = more binding, comparable within an allelic series); with HESX1 [9], 9.89 upbm affinity estimate (log intensity, higher = more binding, comparable within an allelic series). For the same sequence, the binding signal was 11.8 upbm affinity estimate (log intensity, higher = more binding, comparable within an allelic series) in the experiment with PROP1 [10]; 11.2 upbm affinity estimate (log intensity, higher = more binding, comparable within an allelic series) with ALX3 [11]; 11.8 upbm affinity estimate (log intensity, higher = more binding, comparable within an allelic series) in the experiment with HESX1 [18]; 10.8 upbm affinity estimate (log intensity, higher = more binding, comparable within an allelic series) with ALX3 [12]; 7.99 upbm affinity estimate (log intensity, higher = more binding, comparable within an allelic series) in the experiment with PROP1 [13]; 8.12 upbm affinity estimate (log intensity, higher = more binding, comparable within an allelic series) with HESX1 [14]. Besides, the binding signal in the experiment with ALX1 [15] was 12.9 upbm affinity estimate (log intensity, higher = more binding, comparable within an allelic series); with ALX3 [16], 8.7 upbm affinity estimate (log intensity, higher = more binding, comparable within an allelic series).

The values above are taken from paper PMC11006913.
